Most compounds without a hit are left out; they make up all but 11% or so of the library.
Lmaj promast = Leishmania major promastigote growth inhibition; Leishmania major promastigotes, resazurin fluorescence viability; inhibition, % at 10 µM; 9% of 200,000 active; AID 1063; in the data active = inhibition above about 50%;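 note: promastigotes grown with compound for 44 hours at 28 °C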
Ins promoter up = MIN6 insulin promoter up-regulation | MIN6 insulin promoter-GFP reporter, high-content imaging; stronger effect = higher value | z-score at 5 µM | 0.3% of 190,000 active | AID 1625;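 active = z-score above 3 at 5 µM with at least 500 cells counted in the well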
WT yeast gro inh = growth inhibition of WT yeast, mitochondrial fusion screen; inhibition, % at 10 µM; mitochondrial fusion phenotypic screen, WT strain; 2.1% of 190,000 active; in the data active = inhibition above about 58%; tested in S. cerevisiae
Autophagy mod = alters autophagy in cells; MEF GFP-LC3 puncta imaging; test concentration mostly 10 µM; calls only at 10 µM (by protocol); 0.98% of 190,000 active; AID 463193;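 active = percentage of spot-positive cells more than 3 SD above its plate mean, without a fluorescence outlier flag or 80% toxicity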;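 note: spot-positive cell cutoff set from DMSO-treated cells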
INS promoter inh = TRM-6 insulin promoter activity inhibition; AID 1273; 0.9% of 130,000 active; TRM-6 cells (human fetal islet line), insulin promoter-eGFP reporter, imaging; reporter expression induced with tamoxifen; inhibition, % at 2 µM;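 active = inhibition above the mean plus 3 SD, with well images judged a real hit on visual review, cut at about 60% in these data, passing the limit was not always enough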
* hit, by the source's call; i = inactive; ? = inconclusive; . = no result shown; + = active, no number.

SMILES	Lmaj promast	Ins promoter up	WT yeast gro inh	Autophagy mod	INS promoter inh
Cc1cccc(N2CCN(C(=O)C3CCN(S(=O)(=O)c4cccc5cccnc45)CC3)CC2C)c1 (configuration not stated)	14	0.6	11	i	.
O=C(Nc1cc(Br)ccc1O)c1cnn2c(C(F)F)cc(C3CC3)nc12	51*	-2.2	17	i	.
CCOC(=O)c1c(NC(=O)c2cc(C)on2)c2cc([N+](=O)[O-])ccc2n1C	.	0.43	.	.	.
COC(=O)c1ccc(CNC(=O)COc2ccccc2Br)o1	-1	.	2	i	-6
Cc1ccc(-n2c(SCC(=O)Nc3cc(C)on3)nc3c([nH]c4ccccc43)c2=O)cc1	10	-1.3	-14	i	.
O=C(Cn1nnc(-c2ccc(CN3CCOCC3)cc2)n1)N1CCCc2ccccc21	84*	-1.9	-3	i	-257
CC(=O)Nc1ccc(S(=O)(=O)Nc2ccc(N3CCOCC3)cc2)cc1	-1	-0.61	2	i	.
CCOC(=O)Cn1nnc(-c2ccc([N+](=O)[O-])cc2)n1	-5	.	19	i	.
CC(NC(=O)c1ccccc1)c1ccc(F)cc1 (configuration not stated)	4	.	-5	i	-53
CC(NC(=O)CCCOc1ccc(Cl)cc1)c1ccccc1 (configuration not stated)	-3	-0.13	12	i	36
COc1cccc(-c2nc(NCCN3CCOCC3)c3ccccc3n2)c1O	35	-0.44	-18	i	9
Cc1ccc(Nc2nc(NCc3ccco3)c3ccccc3n2)cc1	101*	.	94*	i	.
Cc1cccc(-n2c3nc(=O)[nH]c(=O)c-3cc3c(C)nn(-c4ccccc4)c32)c1	12	-0.37	-13	i	62*
O=C(C(c1ccccc1)c1ccccc1)N1CCN(CCN2C(=O)c3cccc4cccc(c34)C2=O)CC1	-5	0.06	46	i	-43
Cc1ccc(CSc2nc3ccccc3cc2C=O)cc1	96*	1.6	5	i	-45
Cn1cccc1/C=N/NC(=O)CSc1nc2ccccc2n1C	.	0.52	.	.	.
CC1=NN(c2ccc(Br)cc2)C(=O)/C1=C/c1cccs1	7	-0.28	-19	i	.
O=C(C1CCC(CNS(=O)(=O)c2cccc3cccnc23)CC1)N1CCc2ccccc21 (configuration not stated)	28	?	-10	+	.
COc1ccc(/C=C/C(=O)Nc2cc(S(=O)(=O)N3CCCCC3)ccc2N2CCCCC2)cc1OC	97*	-0.94	13	i	-3
Cc1noc(C)c1S(=O)(=O)N(CC(=O)Nc1ccc2c(c1)OCO2)c1ccc(C(C)C)cc1	10	-0.36	-3	i	.
COc1ccccc1NC(=O)N(Cc1ccc2c(c1)OCO2)Cc1nc2ccccc2c(=O)[nH]1	-6	-0.68	13	i	-8
COc1ccc(C)cc1NC(=O)CC(O)(C(F)(F)F)C(F)(F)F	-9	-0.61	-7	i	.
CCS(=O)(=O)CCSc1nc(C)cc(C)n1	-5	0.44	-14	i	.
Cc1ccc(NC(=O)COC(=O)c2cccc(N3C(=O)c4ccccc4C3=O)c2)cc1	.	0.12	.	.	.
CC(C)CC(C)c1cc(N)nc2nc3ccccc3n12 (configuration not stated)	34	-0.96	40	i	43
SMILES	Lmaj promast	Ins promoter up	WT yeast gro inh	Autophagy mod	INS promoter inh
CC(C)Nc1nc(-c2ccccn2)nc(-c2ccccc2)c1C#N	23	-0.23	-3	i	.
OCC1(CCOc2ccccc2)CCN(CCCn2cccn2)CC1	81*	-0.05	-1	i	.
CCc1ccc2nc(SCC(=O)N3CCCCC3)c(C#N)cc2c1	4	.	-14	i	-192
c1ccc(-c2ccc(C3=Nn4c(nnc4-c4cc(-c5ccccc5)n[nH]4)SC3)cc2)cc1	28	-1.4	27	i	15
Cc1cccc(C2CC(c3ccc(F)cc3)Nc3nc(N)nn32)c1 (configuration not stated)	93*	-0.59	9	i	.
CSc1ccc(CN2CCN(Cc3ccccc3)C(CCO)C2)cc1 (configuration not stated)	74*	-0.66	-2	i	.
Cc1cc(C)cc(NC(=S)N2CCC(N(C)CC3CCCO3)CC2)c1 (configuration not stated)	67*	0.3	9	i	0
CCC(C)NC(=O)COC(=O)c1oc2ccccc2c1CSc1ccc(Cl)cc1 (configuration not stated)	4	-0.25	-4	i	-37
Cc1cc2ccccc2nc1SCC(=O)NC1CCCC1	14	-1.1	-15	i	13
CC(NC(=O)N(Cc1ccccc1)Cc1ccc2c(c1)OCO2)(C(F)(F)F)C(F)(F)F	94*	.	2	i	0
CN(C(=O)/C(N=Nc1cccc(C(F)(F)F)c1)=C(\O)C(F)(F)F)c1ccccc1	0	-0.25	70*	i	-20
C=CCn1c(SCC(=O)Nc2cccc(C(=O)OC)c2)nnc1C(C)NC(=O)c1cccs1 (configuration not stated)	-1	0.21	83*	i	-40
COC(=O)c1cccc(NC(=O)Nc2ccc(Cl)c(Cl)c2)c1	87*	0.03	23	i	0
COc1ccc2c(c1)C(=O)[C@H](O)[C@@H](c1ccc(OC)c(Br)c1)O2	99*	-0.47	12	i	15
NC(=S)N/N=C/c1ccc(-c2ccc(Cl)c(Cl)c2)o1	96*	-0.01	69*	i	22
O=C(NCc1ccco1)C1(S(=O)(=O)c2ccc(Cl)cc2)CC1	8	2.4	1	i	-270
CCc1ccc2[nH]c(=O)c(CN(Cc3ccc(OC)cc3)Cc3nnnn3CCOC)cc2c1	10	-2.8	-6	+	.
COc1ccc(C(=O)NN=C(Cc2ccccc2)Cc2ccccc2)cc1OC	51*	-1.2	-3	i	-14
CCN(CC)CCCn1c(C)cc2c(c1=O)C(c1cccc(Cl)c1)C(C#N)=C(N)O2 (configuration not stated)	67*	.	74*	i	33
COc1ccc(OC)c(-c2cc(C3CCN(c4ncccc4[N+](=O)[O-])CC3)[nH]n2)c1	21	1.8	50	i	-16
NC(=O)c1c(NC(=O)CCCn2cnc([N+](=O)[O-])n2)sc2c1CCCC2	55*	0.26	9	i	-18
Cc1cc(C)c2nc(N3CCCC(C(=O)N4CCN(c5ncccn5)CC4)C3)sc2c1 (configuration not stated)	3	0.11	67*	i	1
CCSc1nnc(NC(=O)CSc2nnc(CNC(=O)c3ccccc3F)o2)s1	85*	0.71	-5	i	-16
Cc1ccc(-c2nn(C)c(=O)c3ccccc23)cc1S(=O)(=O)NCCN(C)C	15	-0.03	-16	i	.
O=C(Nn1c(C2CCCCC2)nc2ccccc2c1=O)c1cc(Cl)ccc1[N+](=O)[O-]	-5	0.58	-9	i	-23
Cc1ccc(SCC(=O)N(C)C2CCS(=O)(=O)C2)cc1 (configuration not stated)	-4	-0.4	0	i	54

Bioassay records (PubChem BioAssay)
